# Records with an inconclusive call do not appear. A call without a number means that no potency is given here. Unmarked numbers belong to inactive results. Calls of active or inactive are those of the source. The call rests on the fitted dose curve; in most records, active means well fitted curve in the direction sought with a large enough effect; inconclusive means small, poorly fitted or top-dose-only effect, or another doubt; inactive means no such curve, though single readings can be large; an effect the other way counts as inactive or inconclusive.
# Tests used:
# HEK293 = experiment: Cytotoxic Profiling of Annotated Libraries Using Quantitative High-Throughput Screening (AID 1296008); settings: Five cell lines viability, CellTiter-Glo ATP luminescence, 48-72 h; max response: active compounds read low; further: nearly all actives have a fitted effect of over 60% in size
# Outline: (§1)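 Compounds were pin-transferred onto cells and incubated 48 or 72 hr at 37 degree Celsius, 95% humidity. CellTiter-Glo was added, plates sat 10 min at room temperature, then ATP-coupled luminescence was imaged as the viability read-out.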
# HaCat = experiment: as above; settings: Five cell lines viability, CellTiter-Glo ATP luminescence, 48-72 h; max response: active compounds read low
# Outline: as §1
# KB-3-1 = experiment: as above; settings: Five cell lines viability, CellTiter-Glo ATP luminescence, 48-72 h; max response: active compounds read low
# Outline: as §1
# NIH3T3 = experiment: as above; settings: Five cell lines viability, CellTiter-Glo ATP luminescence, 48-72 h; max response: active compounds read low
# Outline: as §1
# C33A = experiment: Primary qHTS to identify gynecologic anti-cancer compounds using libraries of approved drugs and bioactive compounds (AID 1345084); settings: Gynecologic cancer cell panel viability, ATPlite luminescence, 48 h; series mostly up to 57.5 µM; further: nearly all actives have a fitted effect of over 55% in size
# Outline: (§2)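 Cytotoxicity screen measuring ATP content by luciferase luminescence. Each compound is applied at five concentrations for 48 h at 37 C with 5% CO2.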
# CAOV3 = experiment: as above; settings: Gynecologic cancer cell panel viability, ATPlite luminescence, 48 h; series mostly up to 57.5 µM
# Outline: as §2
# CASKI = experiment: as above; settings: Gynecologic cancer cell panel viability, ATPlite luminescence, 48 h; series mostly up to 57.5 µM
# Outline: as §2
# Es-2 = experiment: as above; settings: Gynecologic cancer cell panel viability, ATPlite luminescence, 48 h; series mostly up to 57.5 µM
# Outline: as §2
# HeLa = experiment: as above; settings: Gynecologic cancer cell panel viability, ATPlite luminescence, 48 h; series mostly up to 57.5 µM
# Outline: as §2
# Hek293T = experiment: as above; settings: Gynecologic cancer cell panel viability, ATPlite luminescence, 48 h, control line for the selectivity index; series mostly up to 57.5 µM
# Outline: as §2
# JEG-3 = experiment: as above; settings: Gynecologic cancer cell panel viability, ATPlite luminescence, 48 h; series mostly up to 57.5 µM
# Outline: as §2
# Potency means the concentration at half of the fitted maximal effect.
Structure (SMILES),max response (HEK293),max response (HaCat),max response (KB-3-1),max response (NIH3T3),Potency (C33A),Potency (CAOV3),Potency (CASKI),Potency (Es-2),Potency (HeLa),Potency (Hek293T),Potency (JEG-3),outcome (KB-3-1),Potency (HEK293),Potency (HaCat),Potency (KB-3-1),Potency (NIH3T3)
COc1ccc(CCO[C@@H]2O[C@H](CO[C@@H]3OC[C@H](O)[C@H](O)[C@H]3O)[C@@H](O)[C@H](O)[C@H]2O)cc1,-0.354%,-19%,4%,-5.95%,inactive,inactive,inactive,inactive,inactive,inactive,inactive,,,,,
CSc1ccc(C(=O)N[C@@H]2CCCC[C@@H]2NC(=O)CNC(=O)c2cc(C(F)(F)F)ccc2NC(=O)NC(C)C)cc1,-11.3%,-8.38%,-4.76%,0.151%,inactive,inactive,inactive,inactive,inactive,inactive,inactive,,,,,
CC(=O)OC1C(O)C2C(C)C3=CC(=O)OC3(O)CC2C2(C)CCCC(C)(CO)C12 (stereo unspecified),-10%,3.69%,,0.673%,inactive,inactive,inactive,inactive,inactive,inactive,inactive,inactive,,,,
CC(C)CC1NC(=O)C(C)NC(=O)C(CC(C)C)OC(=O)CCCNC1=O (stereo unspecified),-5.55%,-8.69%,,-22.2%,inactive,inactive,inactive,inactive,inactive,inactive,inactive,inactive,,,,
CC(C)(F)C[C@@H](N[C@@H](c1ccc(-c2ccc(S(C)(=O)=O)cc2)cc1)C(F)(F)F)C(=O)NC1(C#N)CC1,-10.4%,-33%,,-4.72%,inactive,inactive,inactive,inactive,inactive,inactive,inactive,inactive,,,,
O=C(O)/C=C/c1cc2c(cc1O[C@@H]1O[C@H](CO)[C@@H](O)[C@H](O)[C@H]1O)OCO2,2.33%,0.0176%,8.77%,4.44%,inactive,inactive,inactive,inactive,inactive,inactive,inactive,,,,,
CC1=CC(=O)C2(OC3OC(C)C(O)C(OC(=O)/C=C/c4ccccc4)C3O)C=COC(OC3OC(CO)C(O)C(O)C3O)C12 (stereo unspecified),-0.0394%,2.65%,7.12%,3.5%,inactive,inactive,inactive,inactive,inactive,inactive,inactive,,,,,
CC1(C)CCCC2(C)C1CC=C1C(=O)OC(O)C12O (stereo unspecified),-21.2%,3.25%,3.77%,0.868%,inactive,inactive,inactive,inactive,inactive,inactive,inactive,,,,,
CC(O)CO[C@@H]1O[C@H](CO)[C@@H](O)[C@H](O)[C@H]1O (stereo partly specified),-61.7%,-15.1%,,0.151%,inactive,inactive,inactive,inactive,inactive,inactive,inactive,inactive,,,,
CC/C=C\CCO[C@@H]1O[C@H](CO)[C@@H](O)[C@H](O)[C@H]1O,0.0515%,-6.57%,3.45%,-7.98%,inactive,inactive,inactive,inactive,inactive,inactive,inactive,,,,,
COc1cc2oc(-c3ccc(O)cc3O)cc2c(OC)c1CC=C(C)C,3%,-6.75%,-1.08%,2.22%,inactive,inactive,inactive,inactive,inactive,inactive,inactive,,,,,
CC1=CC(=O)C2C(C)(C)CCC[C@]2(C)[C@H]1CO (stereo partly specified),1.55%,-11.3%,2.57%,2%,inactive,inactive,inactive,inactive,inactive,inactive,inactive,,,,,
COc1ccc2cc(C(C)C(=O)Oc3ccc(C(N)=S)cc3)ccc2c1 (stereo unspecified),-0.854%,2.17%,7.25%,3.5%,inactive,inactive,inactive,inactive,inactive,inactive,inactive,,,,,
COC(=O)C1=COC(OC2OC(CO)C(O)C(O)C2O)C2C1C=CC2(O)CO (stereo unspecified),-11.3%,-21.5%,,3.54%,inactive,inactive,inactive,inactive,inactive,inactive,inactive,inactive,,,,
CCOc1ccc(NC(=S)N2CCC(C(O)(c3ccccc3)c3ccccc3)CC2)cc1,-4.42%,1.92%,,-1.64%,inactive,inactive,inactive,inactive,inactive,inactive,inactive,inactive,,,,
CCCn1c(=O)c2[nH]c(-c3ccc(OCC(=O)O)cc3)nc2n(CCC)c1=O,-2.68%,-4.84%,,-3.27%,inactive,inactive,inactive,inactive,inactive,inactive,inactive,inactive,,,,
CC(C)(C)NC(=O)[C@@H](c1cccnc1)N(C(=O)c1ccco1)c1ccc(C(C)(C)C)cc1,-16.3%,-16.4%,,4.2%,inactive,inactive,inactive,inactive,inactive,inactive,inactive,inactive,,,,
C=C1C[C@]23C[C@H]1CC[C@H]2[C@@]1(C)CCC[C@@]2(C)C(=O)O[C@@H]([C@@H]3O)[C@@H]12,-8.12%,-2.64%,,-6.16%,inactive,inactive,inactive,inactive,inactive,inactive,inactive,inactive,,,,
O=C1OCC(c2ccccc2)=C1Cc1ccccc1,0.652%,-5.17%,-0.0133%,-8.21%,inactive,inactive,inactive,inactive,inactive,inactive,inactive,,,,,
Cc1nc2sc(C(=O)NCc3ccncc3)c(N)c2c(C)c1Cl,-2.15%,0.272%,-3.45%,-29.7%,inactive,inactive,inactive,inactive,inactive,inactive,inactive,,,,,
Nc1ncnc2c1nc(N)n2[C@@H]1O[C@H](CO)[C@@H](O)[C@H]1O,,,,,3.55 µM (active),1.26 µM (active),3.16 µM (active),3.16 µM (active),5.01 µM (active),7.94 µM (active),15.8 µM (active),,1.64 µM (active),0.58 µM (active),4.61 µM (active),4.11 µM (active)
C=C1CCC2C(C)(C(=O)OC)CCCC2(C)C1CCC(C)CC(=O)O (stereo unspecified),-9.98%,-22.8%,0.0997%,2.98%,inactive,inactive,inactive,inactive,inactive,inactive,inactive,,,,,
CC(C)(C)CCN1C[C@@H]2C(CNC(=O)c3cc(Cl)cc(Cl)c3)[C@@H]2C1 (stereo partly specified),-15.4%,-17.8%,-5.02%,-2.97%,inactive,inactive,inactive,inactive,inactive,inactive,inactive,,,,,
C/C(=C/CO)CC[C@@H]1[C@@](C)(O)CCC2C(C)(C)CCC[C@]21C (stereo partly specified),4.02%,0.603%,5.46%,-10.9%,inactive,inactive,inactive,inactive,inactive,inactive,inactive,,,,,
C[C@@H]1CC[C@]2(C(=O)O)CC[C@]3(C)C(=CCC4[C@@]5(C)C[C@@H](O)[C@H](O)[C@@](C)(CO)C5CC[C@]43C)C2[C@]1(C)O (stereo partly specified),-12.2%,4.14%,2.17%,-6.81%,inactive,inactive,inactive,inactive,inactive,inactive,inactive,,,,,
C=CC1(C)CC(OC(=O)/C(C)=C\COC(C)=O)C(C(=C)C(=O)O)C(O)C1C(=C)CO (stereo unspecified),-0.348%,3.73%,8.05%,-3.05%,inactive,inactive,inactive,inactive,inactive,inactive,inactive,,,,,
